Test results from the supplement of paper PMC12669032.
Several values for one entry are separate records, joined by “and”; a condition that tells them apart may be missing. Identical values can stand only once.

Assays:
Assay in all cases: growth AUC relative to DMSO control (median of replicates) (fraction); higher = more growth (less inhibition), active = hit call of the paper
Conditions in all cases: 20 µM; 24 h;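 active = AUC reduced over 20% with Padj below 0.05 in at least 2 of 3 replicates; inactive = otherwise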
[1] = test system: Akkermansia muciniphila
Summary of the method: (§1)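 Area under the growth curve was normalised to the plate median of solvent-only wells, except on the industrial chemical plate, where row and column medians were used. Curves came from gut bacterial monocultures grown anaerobically at 37 °C in mGAM with 20 µM compound (1% DMSO), starting at OD600 0.05 and read at OD600 every hour for 24 h. The minimum OD of each curve was set to 0, and values are medians of three biological replicates grown on separate days.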

[2] = test system: Bacteroides caccae
Summary of the method: as §1

[3] = test system: Bacteroides clarus
Summary of the method: as §1

[4] = test system: Bacteroides dorei
Summary of the method: as §1

[5] = test system: Bacteroides stercoris
Summary of the method: as §1

[6] = test system: Bacteroides thetaiotaomicron
Summary of the method: as §1

[7] = test system: Bacteroides uniformis
Summary of the method: as §1

[8] = test system: Bifidobacterium longum subsp. longum
Summary of the method: as §1

[9] = test system: Clostridium difficile
Summary of the method: as §1

[10] = test system: Collinsella aerofaciens
Summary of the method: as §1

Measured: growth AUC

COP(=S)(OC)Oc1cc(Cl)c(Br)cc1Cl
inactive: [1] 0.9 | [2] 0.961 | [3] 0.966 | [4] 0.995 | [5] 1.03 | [6] 0.963 | [7] 1.01 | [8] 0.971 | [9] 0.966 | [10] 0.978

O=C(O)c1ccccc1C(=O)Nc1cccc2ccccc12
inactive: [1] 1.04 | [2] 1.04 | [3] 1.02 | [4] 1.02 | [5] 1.18 | [6] 1.01 | [7] 0.993 | [8] 1.03 | [9] 1.01 | [10] 1.03

O=C(Nc1ccccc1)N(Cc1ccc(Cl)cc1)C1CCCC1
inactive: [1] 0.953 | [2] 0.983 | [3] 0.991 | [4] 0.991 | [5] 0.972 | [6] 0.964 | [7] 0.969 | [8] 1.02 | [9] 1.03 | [10] 0.98

CCNc1nc(NC(C)C(C)C)nc(SC)n1 (stereo not given)
inactive: [1] 0.961 | [2] 1.01 | [3] 0.962 | [4] 1 | [5] 1.04 | [6] 0.915 | [7] 0.972 | [8] 0.965 | [9] 1 | [10] 1.05

CCOP(=S)(NC(C)CC)Oc1cc(C)ccc1[N+](=O)[O-] (stereo not given)
inactive: [1] 0.974 | [2] 0.947 | [3] 0.946 | [4] 1.01 | [5] 0.865 | [6] 0.955 | [7] 0.917 | [8] 0.965 | [9] 1.03 | [10] 0.985

CNC(=O)Oc1cc(C)c(N(C)C)c(C)c1
inactive: [1] 1.02 | [2] 1.03 | [3] 0.971 | [4] 1.04 | [5] 0.852 | [6] 0.995 | [7] 1 | [8] 0.991 | [9] 1.1 | [10] 0.995

O=C(O)C(F)(F)C(F)(F)C(F)(F)C(F)(F)C(F)(F)C(F)(F)C(F)(F)F
inactive: [1] 1.01 | [2] 1 | [3] 1 | [4] 0.998 | [5] 1.01 | [6] 1.04 | [7] 0.963 | [8] 1.04 | [9] 0.991 | [10] 1

CC(=O)CC(c1ccco1)c1c(O)c2ccccc2oc1=O (stereo not given)
inactive: [1] 0.866 | [2] 1.01 | [3] 0.957 | [4] 1 | [5] 1 | [6] 0.98 | [7] 0.968 | [8] 0.95 | [9] 1.02 | [10] 0.967

O=C1CCc2cccc3c2N1CC3
inactive: [1] 1.04 | [2] 0.874 | [3] 0.964 | [4] 0.974 | [5] 1.14 | [6] 0.883 | [7] 0.98 | [8] 1.03 | [9] 1.03 | [10] 0.954

COS(=O)(=O)[O-].Cn1c(-c2ccccc2)cc(-c2ccccc2)[n+]1C
inactive: [1] 0.936 | [2] 0.994 | [3] 0.966 | [4] 0.976 | [5] 0.979 | [6] 0.938 | [7] 1.01 | [8] 0.925 | [9] 1.04 | [10] 0.989

O=C(NC(=O)c1c(F)cccc1F)Nc1ccc(OC(F)(F)C(F)OC(F)(F)F)c(Cl)c1 (stereo not given)
inactive: [1] 0.979 | [2] 0.991 | [3] 1.01 | [4] 1.03 | [5] 0.982 | [6] 0.974 | [7] 0.997 | [8] 1 | [9] 0.985 | [10] 0.971

O=C(O)COc1ccccc1
inactive: [1] 0.969 | [2] 0.918 | [3] 0.989 | [4] 0.944 | [5] 1.05 | [6] 1.02 | [7] 1 | [8] 1.11 | [9] 0.988 | [10] 0.885

ClC1=C(Cl)C(Cl)(C2(Cl)C(Cl)=C(Cl)C(Cl)=C2Cl)C(Cl)=C1Cl
inactive: [1] 1.27 | [2] 0.926 | [3] 0.93 | [4] 0.895 | [5] 0.809 | [6] 0.856 | [7] 0.875 | [8] 0.94 | [9] 1 | [10] 0.823

CC1(C)C(C=C(Cl)Cl)C1C(=O)OCc1cccc(Oc2ccccc2)c1 (mixture of isomers)
inactive: [1] 1.02 | [2] 0.991 | [3] 0.98 | [4] 1.01 | [5] 1.07 | [6] 1.02 | [7] 1.03 | [8] 0.957 | [9] 1.01 | [10] 0.942

O=C(NC(=O)c1c(F)cccc1F)Nc1cc(Cl)c(OC(F)(F)C(F)C(F)(F)F)cc1Cl (stereo not given)
inactive: [1] 0.997 | [2] 0.981 | [3] 0.982 | [4] 1.02 | [5] 1.01 | [6] 0.99 | [7] 0.962 | [8] 0.981 | [9] 1.04 | [10] 0.94

COC(=O)/C=C(/C)OP(=O)(OC)OC
inactive: [1] 1.05 and 1.08 | [2] 0.952 and 0.906 | [3] 1.02 and 1.08 | [4] 0.879 and 1.01 | [5] 0.938 and 1.2 | [6] 0.992 and 0.984 | [7] 0.981 and 0.997 | [8] 1 and 1.06 | [9] 0.956 and 1.01 | [10] 0.959 and 0.989

Cc1cc(Cl)ccc1OCC(=O)O
inactive: [1] 1.02 | [2] 0.996 | [3] 1.01 | [4] 0.933 | [5] 0.945 | [6] 1.02 | [7] 1 | [8] 1.1 | [9] 0.967 | [10] 1.04

CNC(=O)CSP(=O)(OC)OC
inactive: [1] 1.07 | [2] 1.03 | [3] 1.02 | [4] 1.03 | [5] 1.04 | [6] 0.997 | [7] 1.01 | [8] 1.06 | [9] 1.03 | [10] 1.03

CC(=O)O.CCCCCCCCCCCCN=C(N)N
inactive: [1] 1.28 | [2] 1.02 | [3] 0.988 | [4] 0.985 | [5] 1.17 | [6] 1.01 | [7] 0.986 | [8] 0.917 | [9] 1 | [10] 0.972

COP(=O)(OC)O/C(C)=C/C(=O)N(C)C
inactive: [1] 1.15 | [2] 1.01 | [3] 0.988 | [4] 0.993 | [5] 1.02 | [6] 0.988 | [7] 1.02 | [8] 0.989 | [9] 0.987 | [10] 0.996

CC(C)N(C(=O)COc1nnc(C(F)(F)F)s1)c1ccc(F)cc1
inactive: [2] 1.05 | [3] 1.02 | [4] 0.996 | [5] 0.973 | [6] 0.952 | [7] 0.907 | [8] 1.03 | [9] 0.955 | [10] 1.01
active: [1] 0.411

CCN(CC)C(=O)/C(Cl)=C(/C)OP(=O)(OC)OC
inactive: [1] 1.19 | [2] 1 | [3] 0.975 | [4] 0.921 | [5] 0.977 | [6] 0.958 | [7] 0.979 | [8] 1.02 | [9] 0.94 | [10] 0.967

CNC(=O)Oc1ccc(N(C)C)c(C)c1
inactive: [1] 1.05 | [2] 0.855 | [3] 1.01 | [4] 0.983 | [5] 1.41 | [6] 0.994 | [7] 1 | [8] 0.979 | [9] 0.99 | [10] 0.932

CC1(C)CC/C(=C\c2ccc(Cl)cc2)C1(O)Cn1cncn1 (stereo not given)
inactive: [1] 0.95 | [2] 0.976 | [3] 0.983 | [4] 0.965 | [5] 0.792 | [6] 0.971 | [7] 0.995 | [8] 1.08 | [9] 0.984 | [10] 0.987

Cc1ccc2nc3sc(=O)sc3nc2c1
inactive: [1] 1.04 | [2] 0.982 | [3] 1.01 | [4] 0.985 | [5] 0.879 | [6] 1 | [7] 1.04 | [8] 1.07 | [9] 1.02 | [10] 0.982

C[N+]1(C)CCCCC1.[Cl-]
inactive: [1] 0.993 | [2] 1.02 | [3] 1.03 | [4] 1.02 | [5] 1.02 | [6] 1.03 | [7] 1.05 | [8] 1.01 | [9] 1.01 | [10] 1.02

COP(=S)(OC)SC(CC(=O)O)C(=O)O (stereo not given)
inactive: [1] 0.974 | [2] 1.01 | [3] 0.963 | [4] 0.986 | [5] 1.06 | [6] 0.991 | [7] 0.99 | [8] 1.01 | [9] 1 | [10] 1.05

CCCN(CCC)c1c([N+](=O)[O-])cc(S(N)(=O)=O)cc1[N+](=O)[O-]
inactive: [1] 0.998 | [2] 0.956 | [3] 0.896 | [4] 0.932 | [5] 0.809 | [6] 0.948 | [7] 0.89 | [8] 0.987 | [9] 0.975 | [10] 0.975

CC[C@H](C)[C@H]1O[C@]2(C=C[C@@H]1C)C[C@@H]1C[C@@H](C/C=C(\C)[C@@H](O[C@H]3C[C@H](OC)[C@@H](O[C@H]4C[C@H](OC)[C@@H](NC)[C@H](C)O4)[C@H](C)O3)[C@@H](C)/C=C/C=C3\CO[C@@H]4[C@H](O)C(C)=C[C@@H](C(=O)O1)[C@]34O)O2.O=C(O)c1ccccc1
active: [2] 0.0357 | [3] 0.264 | [4] 0.0271 | [5] 0.00403 | [7] 0.322 | [8] 0.167 | [10] 0.553
inactive: [1] 1.08 | [6] 0.812 | [9] 0.781

CCN(CC)C(=O)SCc1ccc(Cl)cc1
inactive: [1] 0.879 | [2] 0.98 | [3] 0.954 | [4] 0.978 | [5] 1.12 | [6] 0.91 | [7] 0.973 | [8] 0.948 | [9] 1.02 | [10] 0.948

CC(C)(C)C(O)C(Oc1ccc(-c2ccccc2)cc1)n1cncn1 (mixture of isomers)
inactive: [1] 1.01 | [2] 0.919 | [3] 0.874 | [4] 0.926 | [5] 1.11 | [6] 0.938 | [7] 0.899 | [8] 0.847 | [9] 0.924 | [10] 0.995

CCCN(CCC)C(=O)SCc1ccccc1
inactive: [1] 1.04 | [2] 0.994 | [3] 0.996 | [4] 0.976 | [5] 1.13 | [6] 0.972 | [7] 0.985 | [8] 0.967 | [9] 0.987 | [10] 0.998

Fc1ccc(Oc2ccnc3cc(Cl)cc(Cl)c23)cc1
inactive: [1] 0.94 | [2] 0.899 | [3] 0.918 | [4] 1.05 | [5] 0.806 | [6] 0.887 | [7] 0.875 | [8] 0.905 | [9] 1.08 | [10] 0.967

CCSC(=O)N(CC)C1CCCCC1
inactive: [1] 0.936 | [2] 0.998 | [3] 0.974 | [4] 1.02 | [5] 1.06 | [6] 1.01 | [7] 1.01 | [8] 1.01 | [9] 1.01 | [10] 1.09

Cc1cccc2sc3nncn3c12
inactive: [1] 0.892 | [2] 0.989 | [3] 0.965 | [4] 1.04 | [5] 1.03 | [6] 0.993 | [7] 1.01 | [8] 0.964 | [9] 0.973 | [10] 1.07

COc1cccc(C(=O)NN(C(=O)c2cc(C)cc(C)c2)C(C)(C)C)c1C
inactive: [1] 1.14 | [2] 0.966 | [3] 0.996 | [4] 0.933 | [5] 0.951 | [6] 0.986 | [7] 0.958 | [8] 0.975 | [9] 0.969 | [10] 0.92

COc1cc(OC)n2nc(S(=O)(=O)Nc3c(Cl)ccc(C)c3Cl)nc2n1
inactive: [1] 1.05 | [2] 0.98 | [3] 0.962 | [4] 1.06 | [5] 0.969 | [6] 0.99 | [7] 0.964 | [8] 0.976 | [9] 1.08 | [10] 1.11

CCOP(=O)(OCC)O/C(=C\Cl)c1ccc(Cl)cc1Cl
inactive: [1] 0.854 | [2] 0.982 | [3] 0.952 | [4] 0.983 | [5] 0.956 | [6] 0.962 | [7] 0.942 | [8] 0.873 | [9] 1 | [10] 1
